Drawing on PubChem BioAssay (NCATS), this text covers parasite growth, % of DMSO control and parasite growth remaining, % of DMSO control (lower = more inhibition) for 36 compounds.

Structures are written as SMILES. Positions of bridges follow the written chain, without caps; N, C: chain ends. Non-standard residues stand in square brackets, D forms with d. Residues, ends and D or L forms follow the SMILES beside them. ξ: configuration not given here. *: point of attachment. Octanoyl(6-Me) = CCC(C)CCCCC(=O)*; ξThr(3R) = C[C@@H](O)C(N)C(=O)O; dDab = NCC[C@@H](N)C(=O)O; Dab = NCC[C@H](N)C(=O)O

The nature of one test: qHTS profiling of the MIPE4 collection as inhibitors of Plasmodium falciparum (3D7) proliferation (AID 743344).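 Note: scaled between DMSO vehicle wells and 0.29 µM artemisinin as full inhibition.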 The note with it: P. falciparum 3D7 in erythrocytes, SYBR Green DNA fluorescence, 72 h; at 28.5 µM unless noted. The gist of the method:
(§1)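 Erythrocytes infected with P. falciparum (0.3% parasitemia, 2.5% hematocrit) incubated with compounds 72 h at 37 C, 5% CO2. Lysis with saponin/Triton buffer containing SYBR Green I, overnight at room temperature in the dark; DNA fluorescence (485/535 nm) normalised to 0.29 uM artemisinin and DMSO.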
In turn, `Cc1ccc2nc(NCCN)c3ncc(C)n3c2c1` displayed a parasite growth, % of DMSO control of 63.3%.

As to `OCC(O)C(O)C(O)CO` (centres undefined), the parasite growth, % of DMSO control came out at 88.8%.

`C[C@H](O)[C@@H]1C(=O)N2C(C(=O)O)=C(S[C@@H]3CN[C@H](CNS(N)(=O)=O)C3)[C@@H](C)[C@@H]12` yielded a parasite growth, % of DMSO control of 107%. As to `C=Cc1c(C)c2cc3nc(cc4[nH]c(cc5nc(cc1[nH]2)C(C)=C5CCC(=O)O)c(CCC(=O)OC)c4C)[C@@]1(C)C3=CC=C(C(=O)OC)[C@H]1C(=O)OC`, the parasite growth, % of DMSO control was found to be 3.3%. `CCCCCCCCCCCCc1ccc(S(=O)(=O)Nc2nncs2)cc1` came in with a parasite growth, % of DMSO control of 79.3%. On the same count and under the same terms, with `CN1C(C(=O)Nc2ccccn2)=C(O)c2sc(Cl)cc2S1(=O)=O` the figure was 64.4%; with `CCNC(=O)Nc1ccc(-c2nc3c(c(N4CCOC[C@H]4C)n2)CCN(C2COC2)C3)cc1`, 24.6%. Same read-out and setting: as for `COc1ccc(S(=O)(=O)Nc2cccnc2Nc2ccc(O)cc2)cc1`, the figure is 64.8%; as for `C[C@@H](Oc1ccc2[nH]nc(C=Cc3cnn(CCO)c3)c2c1)c1c(Cl)cncc1Cl`, 5.43%.

Turning to `CC(=O)C1=C(O)C=C2Oc3c(C(C)=O)c(O)c(C)c(O)c3C2(C)C1=O` (centres undefined), the parasite growth, % of DMSO control turned out to be 82.6%. As to `COc1ccc(C(C)=O)c(O)c1`, the parasite growth, % of DMSO control stood at 86.4%. The compound `Oc1cc(-c2nc(-c3ccccc3)[nH]c2-c2ccncc2)ccc1Cl` gave a parasite growth, % of DMSO control of 5.77%. In the case of `O=c1[nH]c(=O)n([C@H]2C[C@@H](O)[C@@H](CO)O2)cc1F`, the parasite growth, % of DMSO control is 183%. Still for that read-out and setting: as for `COC1=C2C[C@@H](C)C[C@H](OC)[C@@H](O)[C@@H](C)C=C(C)[C@H](OC(N)=O)[C@@H](OC)C=CC=C(C)C(=O)NC(=CC1=O)C2=O`, the figure is 5.43%; as for `C[C@@H]1CC[C@@]2(OC1)OC1CC3C4CC=C5CC(O)CCC5(C)C4CCC3(C)C1[C@@H]2C` (some centres undefined), 94.4%; as for `CC(C)NC[C@@H](C(=O)N1CCN(c2ncnc3c2[C@H](C)C[C@H]3O)CC1)c1ccc(Cl)cc1`, 5.13%.

The compound `COc1cc(CCc2cc(NC(=O)c3ccc(N4C[C@@H](C)N[C@@H](C)C4)cc3)n[nH]2)cc(OC)c1` showed a parasite growth, % of DMSO control of 50.5%. For the compound `CCC(C)CCCCC(=O)N[C@@H](CCN)C(=O)NC(C(=O)N[C@H](CCN)C(=O)N[C@@H]1CCNC(=O)C([C@@H](C)O)NC(=O)[C@@H](CCN)NC(=O)[C@@H](CCN)NC(=O)[C@@H](CC(C)C)NC(=O)[C@H](Cc2ccccc2)NC(=O)[C@H](CCN)NC1=O)[C@@H](C)O` (stereo partly drawn) ({Octanoyl(6-Me)}-[Dab][ξThr(3R)][dDab][dDab][Dab]F[dL][dDab][dDab][ξThr(3R)]; lactam 4-C), the parasite growth, % of DMSO control was 407%. `CC(Cc1ccc(O)c(O)c1)(NN)C(=O)O` (centres undefined) had a parasite growth, % of DMSO control of 54.5%. The compound `CNC(=O)c1cccc(-c2ccc3c(N4CCOC[C@H]4C)nc(N4CCOC[C@H]4C)nc3n2)c1` displayed a parasite growth, % of DMSO control of 8.56%. Regarding `Cc1ccc(O)c(C(CCN(C(C)C)C(C)C)c2ccccc2)c1` (centres undefined), the parasite growth, % of DMSO control was 11.8%. As for `OCc1ccccc1O[C@@H]1O[C@H](CO)[C@H](O)[C@H](O)[C@H]1O`, the parasite growth, % of DMSO control worked out at 95.9%.

`OC[C@H]1OC(O)C[C@@H](O)[C@H]1O` (some centres undefined) yielded a parasite growth, % of DMSO control of 96.9%. The same measure, in the same setting: as for `CCC(C(=O)O)C1CCC(C)C(C(C)C(O)C(C)C(=O)C(CC)C2OC3(C=CC(O)[C@@]4(CC[C@](C)(C5CC[C@@](O)(CC)C(C)O5)O4)O3)C(C)CC2C)O1` (some centres undefined), the figure is 9.07%; as for `c1cncc(CN2CCC(n3ncc4c(N5CCOCC5)nc(-c5ccc6[nH]ccc6c5)nc43)CC2)c1`, 4.76%. Take `CCNC(=O)c1cc2c(-c3cc(OCCN4CCCC4)c(Cl)cc3Cl)nc(N)nc2s1`: the parasite growth, % of DMSO control amounted to 10.8%. The compound `CNC(=O)Nc1ccc(-c2nc(N3CC4CCC(C3)O4)c3cnn(C4CCC5(CC4)OCCO5)c3n2)cc1` returned a parasite growth, % of DMSO control of 5.91%.

`C=CC1=C(C(=O)O)N2C(=O)[C@@H](NC(=O)C(=NO)c3csc(N)n3)[C@H]2SC1` registered a parasite growth, % of DMSO control of 92.8%. With `Cc1cnc(Nc2ccc(CN3CCOCC3)cc2)nc1Nc1cccc(S(=O)(=O)NC(C)(C)C)c1`, the parasite growth, % of DMSO control came to 4.59%. The same measure, in the same setting: with `CCC[C@H]1C[C@H](C(=O)N[C@@H]([C@@H]2O[C@@H](SC)[C@@H](O)[C@@H](O)[C@@H]2O)[C@H](C)Cl)N(C)C1` the figure was 30.4%; with `Cn1cc(C2=C(c3c4n(c5ccccc35)CCC(CN)C4)C(=O)NC2=O)c2ccccc21` (centres undefined), 3.66%; with `CCN(CC)Cc1ccc2cc(COC(=O)Nc3ccc(C(=O)NO)cc3)ccc2c1`, 4.38%. Take `CCc1cc(C(C)=NOCc2ccc(C3CCCCC3)c(C(F)(F)F)c2)ccc1CN1CC(C(=O)O)C1`: the parasite growth, % of DMSO control was 6.45%. For the compound `C[C@H]1C[C@H]2[C@@H]3CCC4=CC(=O)C=C[C@]4(C)[C@@H]3C(=O)C[C@]2(C)[C@@]1(O)C(=O)CO`, the parasite growth, % of DMSO control is 63%. Compound `CC(=O)NC(CS)C(=O)O` (centres undefined) returned a parasite growth, % of DMSO control of 101%. Take `CCCCCCCCCCCC(CC1OC(=O)C1CCCCCC)OC(=O)C(CC(C)C)NC=O` (centres undefined): the parasite growth, % of DMSO control stood at 7.26%.

The nature of another test: qHTS profiling of the MIPE4 collection as inhibitors of Plasmodium falciparum (DD2) proliferation (AID 743345). The note with it: P. falciparum Dd2 in erythrocytes, SYBR Green DNA, 72 h; at 28.5 µM unless noted. An outline of the steps: as §1
With `OCC(O)C(O)C(O)CO` (centres undefined), the parasite growth remaining, % of DMSO control (lower = more inhibition) stood at 105%. Still for that read-out and setting: as for `CCNC(=O)Nc1ccc(-c2nc3c(c(N4CCOC[C@H]4C)n2)CCN(C2COC2)C3)cc1`, the figure is 87.1%. For `Oc1cc(-c2nc(-c3ccccc3)[nH]c2-c2ccncc2)ccc1Cl`, the parasite growth remaining, % of DMSO control (lower = more inhibition) stood at 9.67%. Still for that read-out and setting: as for `COc1cc(CCc2cc(NC(=O)c3ccc(N4C[C@@H](C)N[C@@H](C)C4)cc3)n[nH]2)cc(OC)c1`, the figure is 66.7%; as for `C=CC1=C(C(=O)O)N2C(=O)[C@@H](NC(=O)C(=NO)c3csc(N)n3)[C@H]2SC1`, 95.1%; as for `CCN(CC)Cc1ccc2cc(COC(=O)Nc3ccc(C(=O)NO)cc3)ccc2c1`, 6.93%. For the compound `CCc1cc(C(C)=NOCc2ccc(C3CCCCC3)c(C(F)(F)F)c2)ccc1CN1CC(C(=O)O)C1`, the parasite growth remaining, % of DMSO control (lower = more inhibition) was 69.4%.

As for `C[C@H]1C[C@H]2[C@@H]3CCC4=CC(=O)C=C[C@]4(C)[C@@H]3C(=O)C[C@]2(C)[C@@]1(O)C(=O)CO`, the parasite growth remaining, % of DMSO control (lower = more inhibition) turned out to be 97.9%.
